The results in this text go back to PubChem BioAssay (EPA / NIEHS).

Inconclusive results are not listed. The source holds several records for some structures; these can differ, active in one and inactive in another. The source made the active and inactive calls. The calls were made as follows: active = hit-call score of the fitted dose curve at least 0.9, where 1 is the maximum; inconclusive = response in the unintended direction; inactive = score below 0.9.

The target of the assay is Nuclear receptor subfamily 4 group A member 2 (Homo sapiens) (UniProt P43354). The assay is described as follows: ATG_NURR1_TRANS: Attagene TRANS-FACTORIAL HepG2 Assay for human Nuclear Receptor Related Protein 1 (NURR1) (AID 2282985). The conditions noted are these: HepG2 Attagene TRANS reporter, mRNA readout. How it is done: ATG_TRANS is a cell-based, multiplexed-readout assay that uses HepG2, a human liver cell line, with measurements taken at 24 hours after chemical dosing in a 24-well plate.ATG_NURR1_TRANS is one of 30 assay component(s) measured or calculated from the ATG_TRANS assay. It is designed to make measurements of mRNA induction, a form of inducible reporter, as detected with fluorescence intensity signals by Reverse transcription polymerase chain reaction (RT-PCR) and Capillary electrophoresis technology.Data from the assay component ATG_NURR1_TRANS was analyzed into 1 assay endpoint. This assay endpoint, ATG_NURR1_TRANS, was analyzed in the positive analysis fitting direction relative to DMSO as the negative control and baseline of activity. Using a type of inducible reporter, measures of mRNA for gain-of-signal activity can be used to understand the reporter gene at the transcription factor-level as they relate to the gene NR4A2. Furthermore, this assay endpoint can be referred to as a primary readout, because this assay has produced multiple assay endpoints where this one serves a reporter gene function. To generalize the intended target to other relatable targets, this assay endpoint is annotated to the nuclear receptor intended target family, where the subfamily is orphan.
Chain of Nuclear receptor subfamily 4 group A member 2 (Homo sapiens) (P43354 whole entry, looked up): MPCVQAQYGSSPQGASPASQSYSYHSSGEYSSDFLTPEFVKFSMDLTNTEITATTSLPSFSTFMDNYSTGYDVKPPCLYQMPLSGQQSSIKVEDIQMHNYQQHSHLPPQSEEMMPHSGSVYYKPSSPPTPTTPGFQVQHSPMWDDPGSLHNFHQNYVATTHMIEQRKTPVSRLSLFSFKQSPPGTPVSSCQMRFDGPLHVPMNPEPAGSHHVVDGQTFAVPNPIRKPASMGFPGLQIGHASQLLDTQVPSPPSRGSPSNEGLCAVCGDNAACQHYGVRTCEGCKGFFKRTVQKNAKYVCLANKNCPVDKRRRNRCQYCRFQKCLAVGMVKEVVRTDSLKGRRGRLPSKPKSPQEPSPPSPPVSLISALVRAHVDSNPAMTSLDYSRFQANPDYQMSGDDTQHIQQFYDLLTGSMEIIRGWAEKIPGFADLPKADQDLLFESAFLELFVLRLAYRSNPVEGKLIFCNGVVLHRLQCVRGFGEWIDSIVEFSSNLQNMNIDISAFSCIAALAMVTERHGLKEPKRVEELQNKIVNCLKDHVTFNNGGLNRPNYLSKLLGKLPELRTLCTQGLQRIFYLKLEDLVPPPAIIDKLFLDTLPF
Human liver HepG2 cells are transiently transfected with multiple reporter transcription units (MRTUs) in 6-well plates using FuGene 6 reagent (Roche; 3 ml FuGene/1 mg DNA). The MRTU constructs are regulated by a cis-regulating element (promoter). […] A major difference between the CIS and TRANS system is that in CIS activities of endogenous TFs are measured, whereas the TRANS assay evaluates changes in activities of exogenous, chimeric NR-Gal4 proteins. […] At the end of 24 hour incubation, total RNA was isolated using TriZol reagent (Invitrogen). The isolated RNA is then reverse-transcribed using oligo(dT) primer and Mo-MLV reverse transcriptase (Invitrogen) with DNAse I (Ambion) treatment for 30 min. The one-tenth of the produced cDNA was amplified by PCR using Taq DNA polymerase (Invitrogen) and two reporter sequence-specific primers. The PCR products were fluorescently labeled by primer extension with 6-arboxyfluorescein (6-FAM) 5'-labeled reporter sequence-specific primer (2 min at 95 C, 20 s at 68 C and 10 min at 72 C) and these products were digested with 5U of HpaI (New England Biolabs) for 2h at 37 C. The fragments were purified using Qiaquick PCR columns (Qiagen), analyzed on an ABI 3130xL genetic analyzer (Applied Biosystems) with peak positions identified by using a set of X-rhodamine (ROX)-labeled MapMarker1000 molecular weight standards (BioVentures). The raw capillary electrophoresis data was processed using Attagraph software (Attagene).
`OCCCCO`: the compound was called inactive.
As to `CC(C=O)Cc1ccc2c(c1)OCO2` (stereo not given), the result was inactive.
Still for that read-out and setting: the value for `C=C(C)C(=O)OCCCCOC(=O)C(=C)C` was “inactive”; that for `CCCSP(=S)(OCC)Oc1ccc(SC)cc1` (stereo not given) was “inactive”.
On the same count and under the same terms, the value for `CN(CCCC(O)c1cccnc1)N=O` (stereo not given) was “inactive”; that for `CCOP(=S)(OCC)SCS(=O)(=O)C(C)(C)C` was “inactive”.
Same read-out and setting: the result for `Cc1ccc(OP(=O)(Oc2ccc(C)cc2C)Oc2ccc(C)cc2C)c(C)c1` reads “inactive”.
In the case of `O=c1oc2ccccc2c(O)c1C(CC(O)c1ccc(-c2ccc(Br)cc2)cc1)c1ccccc1` (stereo not given), the AC50 (commonly the concentration at which the activity in the assay is half-maximal) is 22.3 µM (active) and the compound was called inactive.
For `C=CCOC(F)(C(F)(F)F)C(F)(F)F`, the compound was classed as inactive.
The same measure, in the same setting: the value for `NC(=O)CCl` was “inactive”.
The same measure, in the same setting: the result for `COCC(=O)N(c1c(C)cccc1C)[C@H](C)C(=O)OC` reads “inactive”.
The same measure, in the same setting: the result for `CC1(C)[C@H](C(=O)O[C@H](C#N)c2cccc(Oc3ccccc3)c2)[C@@H]1/C=C(\Cl)C(F)(F)F` reads “inactive”.
Take `CC(c1ccc(O)cc1)c1ccc(O)cc1`: the compound was called inactive.
Still for that read-out and setting: the value for `CN(C)c1ccc(N=O)cc1` was “inactive”; that for `Nc1cccnc1` was “inactive”; that for `CC(C)[C@@H](Nc1ccc(C(F)(F)F)cc1Cl)C(=O)OC(C#N)c1cccc(Oc2ccccc2)c1` (stereo not given in full) was “inactive”.
Same read-out and setting: the value for `O=C1C=CC(=O)c2ccccc21` was “inactive”.
`Cc1ccccc1OP(=O)(Oc1ccccc1C)Oc1ccccc1C`: the AC50 was 26.7 µM (active).
As to `C=C(C)[C@@H]1CC=C(C=O)CC1`, the compound was classed as inactive.
Take `BrCc1ccc(Br)cc1`: the compound was called inactive.
Still for that read-out and setting: the value for `CNC(=O)CSP(=O)(OC)OC` was “inactive”.
As to `O=[N+]([O-])c1ccc(Cl)c([N+](=O)[O-])c1`, the outcome was inactive.
Consider `C=CC(=O)[O][Sn]([CH2]CCC)([CH2]CCC)[CH2]CCC`, for which the AC50 was 0.00109 µM (active).
With `Cc1cccc(OP(=O)(Oc2cccc(C)c2)Oc2cccc(C)c2)c1`, the result was inactive.
On the same count and under the same terms, the result for `O=S1(=O)OC(c2cc(Br)c(O)c(Br)c2)(c2cc(Br)c(O)c(Br)c2)c2ccccc21` reads “inactive”; that for `Nc1ccc(Br)cc1`, “inactive”; that for `O=C(NC(=O)c1c(F)cccc1F)Nc1cc(Cl)c(Oc2ncc(C(F)(F)F)cc2Cl)c(Cl)c1`, “inactive”.
Consider `CC(C)(C)c1ccccc1O`, for which the AC50 is 63.4 µM (active).
As for `c1cc[c]([Sb]([c]2ccccc2)[c]2ccccc2)cc1`, the AC50 was 17.5 µM (active).
As to `O=c1nc(O)n(Cl)c(=O)n1Cl`, the compound was called inactive.
With `C=CCOC(N)=O`, the result was inactive.
Take `Cc1cc(C(C)(C)c2ccc(O)c(C)c2)ccc1O`: the half-maximal activity concentration (AC50) is 69.3 µM (active).
With `Nc1nc(=S)[nH][nH]1`, the compound was called inactive.
On the same count and under the same terms, the value for `ClCCCCl` was “inactive”; that for `C=C(C)C(=O)OCC(CC)CCCC` (stereo not given) was “inactive”; that for `CC(C)(c1ccccc1)c1cc(-n2nc3ccccc3n2)c(O)c(C(C)(C)c2ccccc2)c1` was “inactive”.
With `CCC[CH2][Sn]([CH2]CCC)([CH2]CCC)[CH2]CCC`, the AC50 was 0.497 µM (active).
On to `N#CCCC(Br)(C#N)CBr` (stereo not given), for which the outcome was inactive.
The same measure, in the same setting: the value for `OC(c1ccc(Cl)cc1)(c1ccc(Cl)cc1)c1cccnc1` was “inactive”.
